Experimental findings from PubChem BioAssay are described below.

Structures are written as SMILES. Active and inactive are the calls of the source.

The nature of assay [1]: small molecules captured by biotinylated probe aFSTL3 – biochemical, small-molecule microarray, fluorescence 635/667, stem cell growth factor project, primary screen (AID 1064).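 Further: measures binding of the biotinylated anti-FSTL3 antibody to printed compounds.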 The following applies: higher = more signal.
Assay [2] can be described thus: binders from COS7 lysate, DM2A8 probe, primary screen, torsin A project, cell lysate, small-molecule microarray, fluorescence 635/667 (AID 1065). The following applies: higher = more signal, COS7 lysate expressing mutant human TOR1A.
Assay [3] can be described thus: small molecules captured by biotinylated probe aFGF2 – biochemical, small-molecule microarray, fluorescence 635/667, stem cell growth factor project, primary screen (AID 1067).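 Further: measures binding of biotinylated aFGF2 protein to printed compounds on slides; z-score merges feature fluorescence and signal-to-noise across triplicate slides.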 The following applies: higher = more signal.
The nature of assay [4]: small molecules captured by biotinylated probe aFGF10 – biochemical, small-molecule microarray, fluorescence 635/667, stem cell growth factor project, primary screen (AID 1071).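 Further: score merges 667 nm spot intensity and signal to noise from triplicate slides.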 The following applies: higher = more signal.
In assay [5] the target is Neurogenic locus notch homolog protein 2 (Homo sapiens) (UniProt Q04721). Description: small molecules binding Notch2 protein – biochemical, small-molecule microarray, 635 nm fluorescence, stem cell growth factors, primary screen (AID 1073). The following applies: higher = more signal.
Neurogenic locus notch homolog protein 2 (Homo sapiens), sequence (Q04721 whole entry, looked up, canonical isoform): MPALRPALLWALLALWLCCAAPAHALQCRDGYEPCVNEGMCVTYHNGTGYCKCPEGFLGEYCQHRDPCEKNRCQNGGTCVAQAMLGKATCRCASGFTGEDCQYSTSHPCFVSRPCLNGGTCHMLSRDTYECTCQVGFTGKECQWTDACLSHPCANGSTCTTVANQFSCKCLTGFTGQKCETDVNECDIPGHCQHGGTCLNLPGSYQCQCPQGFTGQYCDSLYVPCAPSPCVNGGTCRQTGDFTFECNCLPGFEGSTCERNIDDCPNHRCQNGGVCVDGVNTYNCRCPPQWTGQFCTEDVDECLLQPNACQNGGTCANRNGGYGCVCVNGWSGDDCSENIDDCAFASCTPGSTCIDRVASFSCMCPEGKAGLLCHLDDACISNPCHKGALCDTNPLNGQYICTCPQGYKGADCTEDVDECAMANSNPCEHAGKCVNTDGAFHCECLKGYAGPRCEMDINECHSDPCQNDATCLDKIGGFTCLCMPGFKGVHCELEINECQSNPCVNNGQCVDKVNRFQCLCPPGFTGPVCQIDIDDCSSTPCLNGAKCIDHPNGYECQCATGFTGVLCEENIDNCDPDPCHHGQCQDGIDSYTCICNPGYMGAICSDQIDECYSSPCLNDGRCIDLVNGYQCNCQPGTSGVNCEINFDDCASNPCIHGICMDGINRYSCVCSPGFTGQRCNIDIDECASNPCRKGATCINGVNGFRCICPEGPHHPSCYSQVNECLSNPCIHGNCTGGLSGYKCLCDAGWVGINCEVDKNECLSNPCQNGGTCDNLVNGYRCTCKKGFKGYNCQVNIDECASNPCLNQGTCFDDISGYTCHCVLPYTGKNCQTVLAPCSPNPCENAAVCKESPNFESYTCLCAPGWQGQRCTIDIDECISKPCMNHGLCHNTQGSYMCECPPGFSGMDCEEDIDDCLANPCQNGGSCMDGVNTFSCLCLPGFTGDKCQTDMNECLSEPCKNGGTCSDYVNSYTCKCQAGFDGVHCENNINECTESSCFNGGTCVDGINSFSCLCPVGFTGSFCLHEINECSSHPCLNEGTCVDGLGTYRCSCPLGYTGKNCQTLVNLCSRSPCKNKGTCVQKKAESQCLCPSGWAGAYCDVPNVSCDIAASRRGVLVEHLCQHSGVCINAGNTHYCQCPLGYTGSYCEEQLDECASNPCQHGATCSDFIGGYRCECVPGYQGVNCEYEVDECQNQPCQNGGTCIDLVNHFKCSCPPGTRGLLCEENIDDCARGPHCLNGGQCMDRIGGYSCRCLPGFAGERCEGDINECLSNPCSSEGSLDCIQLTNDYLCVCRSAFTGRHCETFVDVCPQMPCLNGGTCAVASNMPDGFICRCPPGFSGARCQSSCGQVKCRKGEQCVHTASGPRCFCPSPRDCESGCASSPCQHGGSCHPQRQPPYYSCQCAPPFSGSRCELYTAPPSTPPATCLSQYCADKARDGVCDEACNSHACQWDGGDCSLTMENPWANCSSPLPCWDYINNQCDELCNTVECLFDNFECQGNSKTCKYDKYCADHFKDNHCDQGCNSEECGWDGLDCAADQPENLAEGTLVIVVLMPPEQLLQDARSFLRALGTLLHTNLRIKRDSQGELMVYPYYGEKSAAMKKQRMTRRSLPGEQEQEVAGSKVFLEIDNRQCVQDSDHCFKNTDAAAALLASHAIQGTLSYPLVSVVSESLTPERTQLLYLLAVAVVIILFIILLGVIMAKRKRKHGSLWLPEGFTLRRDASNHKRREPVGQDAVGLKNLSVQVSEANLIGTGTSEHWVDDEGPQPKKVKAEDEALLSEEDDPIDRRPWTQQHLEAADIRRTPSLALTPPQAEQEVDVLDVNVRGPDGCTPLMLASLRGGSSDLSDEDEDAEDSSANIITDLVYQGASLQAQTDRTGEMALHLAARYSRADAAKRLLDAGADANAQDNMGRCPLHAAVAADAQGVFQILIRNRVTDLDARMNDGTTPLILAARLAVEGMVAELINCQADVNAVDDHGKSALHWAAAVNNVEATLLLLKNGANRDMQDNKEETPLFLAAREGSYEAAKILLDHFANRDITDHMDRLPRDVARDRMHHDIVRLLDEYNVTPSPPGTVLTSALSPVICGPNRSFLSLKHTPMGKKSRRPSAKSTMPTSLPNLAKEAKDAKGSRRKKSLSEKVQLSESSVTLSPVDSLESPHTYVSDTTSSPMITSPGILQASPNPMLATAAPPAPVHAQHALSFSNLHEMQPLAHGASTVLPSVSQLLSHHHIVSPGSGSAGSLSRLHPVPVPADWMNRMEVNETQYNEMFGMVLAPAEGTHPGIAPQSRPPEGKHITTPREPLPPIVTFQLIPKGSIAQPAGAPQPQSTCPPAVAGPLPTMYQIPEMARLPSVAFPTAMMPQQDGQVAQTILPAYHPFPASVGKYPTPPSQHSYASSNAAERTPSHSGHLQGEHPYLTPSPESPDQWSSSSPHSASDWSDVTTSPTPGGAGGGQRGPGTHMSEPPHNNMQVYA
Assay [6] deals with Pro-neuregulin-1, membrane-bound isoform (Homo sapiens) (UniProt Q02297). Description: small molecules binding neuregulin-1 protein – biochemical, small-molecule microarray, fluorescence 635/667, psychiatric disease protein project, primary screen (AID 1075).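 Further: score combines 667 nm spot fluorescence with signal to noise.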 The following applies: NRG1 binding, 635 nm fluorescence, higher = more signal.
Pro-neuregulin-1, membrane-bound isoform (Homo sapiens), sequence (Q02297 whole entry, looked up, the tested form may be a part, canonical isoform): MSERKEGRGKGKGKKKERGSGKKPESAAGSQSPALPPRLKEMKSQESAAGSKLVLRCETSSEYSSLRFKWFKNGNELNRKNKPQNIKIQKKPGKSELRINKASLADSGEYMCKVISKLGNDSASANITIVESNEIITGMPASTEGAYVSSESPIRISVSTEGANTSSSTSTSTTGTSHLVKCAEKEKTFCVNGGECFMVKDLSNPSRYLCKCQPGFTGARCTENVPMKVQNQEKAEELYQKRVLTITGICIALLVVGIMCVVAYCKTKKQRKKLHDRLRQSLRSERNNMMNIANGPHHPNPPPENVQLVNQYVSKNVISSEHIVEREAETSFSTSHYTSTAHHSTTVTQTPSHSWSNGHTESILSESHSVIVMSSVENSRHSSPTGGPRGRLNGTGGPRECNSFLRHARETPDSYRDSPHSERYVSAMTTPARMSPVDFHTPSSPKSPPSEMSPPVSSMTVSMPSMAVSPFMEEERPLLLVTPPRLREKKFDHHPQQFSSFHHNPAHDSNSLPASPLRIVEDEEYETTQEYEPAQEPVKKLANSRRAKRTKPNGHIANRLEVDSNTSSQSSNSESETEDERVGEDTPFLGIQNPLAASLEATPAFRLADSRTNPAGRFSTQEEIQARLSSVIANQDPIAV
Assay [7] deals with Neuregulin-1 EGF-like domain. Description: small molecules binding NRG1 EGF domain – biochemical, small-molecule microarray, 635 nm fluorescence, primary screen (AID 1081).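 Further: binding of the protein to compounds printed on small-molecule microarray slides.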 The following applies: higher = more signal.
Assay [8] is described as follows: FRG1 expression reporter modulators in myotubes – cell-based, C2C12 myotubes, firefly/Renilla luciferase, luminescence, FRG1 inhibition for FSHD, primary screen (AID 1084). The following applies: FRG1 promoter luciferase, higher = more signal, called active from +8 up or from −8 down.
Assay [9] is described as follows: small molecules captured by biotinylated probe aFST – biochemical, small-molecule microarray, fluorescence 635/667, stem cell growth factor project, primary screen (AID 1086).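 Further: score merges 667 nm fluorescence with signal-to-noise of each printed compound spot.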 Conditions: higher = more signal.
Assay [10] can be described thus: binders of probe aHhip on microarray, primary screen, stem cell growth factor project, biochemical, small-molecule microarray, fluorescence 635/667 (AID 1087).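 Further: score merges spot fluorescence at 667nm with spot signal to noise ratio.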 The following applies: higher = more signal.

Regarding `O=C1C=C[C@@H](O)[C@@H]2[C@@H]3C(=O)N(c4ccc(F)cc4F)C(=O)[C@@H]3CC[C@@H]12`, the composite z-score is -0.298 in assay [1]; 0.55 in assay [2]; -0.0493 in assay [3]; 0.547 in assay [4]; 0.611 in [5]; 0.12 in assay [6]. Also, the composite z-score in assay [7] was 0.384; in assay [9] it was 0.142; in assay [10], -0.0994. Moreover, the z-score in assay [8] is -0.996 (inactive).

Take `COc1cccc([C@H]2Oc3ccc(OC)cc3C(=NOC[C@@H](O)[C@H]3O[C@@H]4OC(C)(C)O[C@@H]4[C@H]3O)[C@@H]2O)c1`: the composite z-score was -0.117 in assay [1]; 0.146 in assay [2]; -0.0533 in assay [3]; 0.289 in assay [4]; 0.533 in [5]; -0.242 in [6]. Moreover, the composite z-score in assay [7] was 0.54; in assay [9], 0.149; in assay [10], -0.194. For the same molecule, the z-score in assay [8] was 5.07 (inactive).

For the molecule `CO[C@H]1COC(=O)[C@H](C)NC(=O)CC=C[C@@H](C)[C@H](OC)COC(=O)[C@@H](OCc2ccccc2)C=C[C@@H]1C`, the composite z-score is -0.628 in assay [1]; 0.996 in [2]; -0.0877 in [3]; -0.299 in [4]; -0.542 in assay [5]; -0.954 in assay [6]. Also, the composite z-score is -1.45 in assay [7], 0.0521 in assay [9] and -0.0994 in assay [10]. Besides, the z-score in assay [8] was -0.0754 (inactive).

With `CCOC(=O)[C@H](CC(C)C)NC(=O)CCC1CC(OC(=O)NCc2cccc3ccccc23)CC2(CCCC(COC(=O)NCCOc3ccccc3)O2)O1` (stereo not given in full), the composite z-score was -0.646 in assay [1]; 0.374 in assay [2]; -0.016 in assay [3]; 0.273 in assay [4]; 1.2 in [5]; 0.647 in [6]. Besides, the composite z-score in assay [7] amounted to 1.01; in assay [9], 0.0697; in [10] it was 0.224. Also, the z-score in assay [8] is 1.67 (inactive).

On to `COC(=O)[C@H](C)NC(=O)CCC1CC(OC(=O)NCc2cccc3ccccc23)CC2(CCCC(COC(=O)NCC(c3ccccc3)c3ccccc3)O2)O1` (stereo not given in full), for which the composite z-score in [1] is -0.766; in assay [2], 0.233; in [3], -0.0092; in [4], 0.532; in assay [5], 1.23; in assay [6] it was 0.917. Moreover, the composite z-score in [7] is 0.801; in assay [9], 0.157; in assay [10] it was -0.134. In assay [8], the z-score is 2.44 (inactive).

With `CCN1C(=O)[C@@H]2[C@H]3C(=CC[C@@H]2C1=O)C1(OCCCO1)[C@H]1O[C@H]1[C@H]3O`, the composite z-score is -0.418 in assay [1]; 0.771 in assay [2]; -0.076 in [3]; 1.04 in [4]; 1.17 in [5]; 0.692 in assay [6]. Besides, the values for the composite z-score in assay [7], in [9] and in [10] were 1.19, 0.404 and -0.236, respectively. In assay [8], the z-score was 7.42 (inactive).

As for `CCOC(=O)[C@H](Cc1ccccc1)NC(=O)CCC1CC(OC(=O)NCCc2ccc(F)cc2)CC2(CCCC(COC(=O)NCCc3ccccc3OC)O2)O1` (stereo not given in full), the composite z-score in assay [1] was -0.582; in assay [2], 0.238; in assay [3], -0.0592; in [4], 0.82; in [5], 0.879; in assay [6], 0.729. In addition, the composite z-score in assay [7] was 1.22; in assay [9], 0.759; in assay [10], -0.134. Further, the z-score in [8] is 0.865 (inactive).

For the molecule `Cn1c(=O)n2n(c1=O)[C@H]1[C@H](O)[C@@H]3O[C@@H]3C(=NOCc3ccccc3)[C@H]1CC2`, the composite z-score in assay [1] is -0.266; in assay [2], 0.125; in assay [3], -0.085; in assay [4] it was -0.0229; in assay [5], 0.0633; in assay [6], -0.257. In addition, the composite z-score in [7] was 0.0977; in assay [9] it was -0.0977; in [10], -0.0088. Besides, the z-score in assay [8] was -0.928 (inactive).

As for `COC(=O)C1=C(C)N(Cc2ccccc2)[C@]23O[C@](C(=O)OC)(C(=O)N2[C@@H]1c1ccccc1)C(C(=O)OC)=C3C(=O)OC`, the composite z-score in assay [1] is -0.309; in [2], 0.458; in assay [3] it was -0.0232; in assay [4], 1.1; in [5], 0.926; in assay [6], 0.435. Moreover, the composite z-score is 1.21 in assay [7], 0.294 in assay [9] and -0.0003 in [10]. In assay [8], the z-score was -1.51 (inactive).

For the molecule `CC(=O)O[C@H]1C2=CO[C@H](C)[C@H]3[C@H]4C5=C([C@H](O)[C@H]6O[C@H]6C5=O)[C@H](OC4C)[C@@]23C(=O)[C@@H]2O[C@@H]21` (stereo not given in full), the composite z-score in [1] is -0.186; in [2], 0.0382; in assay [3] it was -0.0724; in [4] it was 0.705; in assay [5] it was 0.673; in assay [6] it was 0.435. In addition, the composite z-score is 1.01 in assay [7], 0.163 in assay [9] and 0.154 in assay [10]. The z-score in [8] was -3.35 (inactive).

On to `CC(C)=CCCC(C)=CCON=C1C[C@@H](O)[C@@H](O)[C@@H]2[C@@H]3C(=O)N(c4cccc(Oc5ccccc5)c4)C(=O)[C@@H]3CC[C@@H]12`, for which the composite z-score in assay [1] was -0.473; in assay [2] it was -0.314; in assay [3], -0.0962; in assay [4], 0.341; in [5], 0.521; in assay [6] it was 0.938. Besides, the values for the composite z-score in assay [7], in assay [9] and in assay [10] were 0.972, 0.34 and -0.0994, respectively. Also, in [8], the z-score was 0.508 (inactive).

With `COc1ccc(O[C@H]2C=C[C@@H](c3ccccc3)O[C@@H]2COC(=O)CCC(C)=NOC(C)CN2CCCc3nc(C)c(C)cc32)cc1` (stereo not given in full), the composite z-score in assay [1] is -0.451; in assay [2], -0.395; in assay [3], -0.062; in assay [4] it was 0.623; in assay [5], 0.571; in assay [6], 0.858. The composite z-score in assay [7] is 0.967; in assay [9] it was 0.506; in assay [10] it was -0.199. Besides, the z-score in assay [8] was -0.863 (inactive).

In the case of `CC(C)CON=C1[C@H]2CCn3c(=O)n(Cc4cc5c(cc4Cl)OCO5)c(=O)n3[C@H]2[C@H](O)[C@@H]2O[C@H]12`, the composite z-score in [1] was -0.293; in assay [2] it was 0.493; in assay [3], -0.079; in [4], 0.258; in [5] it was 0.394; in [6] it was 0.142. Further, the composite z-score in assay [7] stood at 0.497; in [9], 0.0082; in assay [10], 0.235. For the same molecule, the z-score in assay [8] was 0.354 (inactive).
